Most compounds without a hit are left out; they make up all but 3.1% or so of the library.
proKLK7 act = proKLK7 (human) activation, primary screen; P49862; purified proKLK7, EDANS-DABCYL substrate fluorescence; 100% is mature enzyme control, 0% vehicle; hit rate 0.9% among 370,000; activation, % at 7 µM;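 active means activation above the mean of all tested compounds plus 3 SD, computed per campaign excluding outliers beyond control limits, cut at about 13% in these data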
Target sequence (P49862 whole entry, looked up): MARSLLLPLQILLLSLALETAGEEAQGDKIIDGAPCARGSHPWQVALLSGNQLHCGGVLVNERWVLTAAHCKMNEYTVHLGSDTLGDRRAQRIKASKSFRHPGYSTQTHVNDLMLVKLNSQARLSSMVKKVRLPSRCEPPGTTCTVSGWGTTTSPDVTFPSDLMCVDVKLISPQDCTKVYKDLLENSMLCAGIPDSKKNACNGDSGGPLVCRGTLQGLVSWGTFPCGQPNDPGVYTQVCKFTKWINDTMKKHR
MBD2 inh = MBD2-methylated oligo binding inhibition; inhibition, % at 4.4 µM; AID 686964; hit rate 0.31% among 370,000; TR-FRET, MBD2 binding to methylated oligonucleotide; in the data active means inhibition above about 13%
Rin1-Abl PPI inh = blocks binding of human Rin1 to Abl; TR-FRET Rin1/Abl binding, biochemical; inhibition, % at 7.35 µM; hit rate 0.4% among 360,000; in the data active means inhibition above about 5%, passing the limit was not always enough
Neddylation inh = blocks human cullin neddylation. hit rate 0.58% among 360,000. P61081+Q13564. calls only at 25 µM. TR-FRET cullin neddylation, biochemical; in the data active means inhibition above about 36%
UHRF1 binding = human UHRF1 methylated DNA binding inhibitors; hit rate 0.75% among 370,000; AID 687016; UHRF1 binding to methylated oligo, TR-FRET; Q96T88; inhibition, % at 4.4 µM;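 further: UHRF1 SRA domain binding a hemimethylated CpG hairpin DNA probe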
LEDGF integ inh = blocks HIV-1 LEDGF/p75-dependent DNA integration; TR-FRET IN-LEDGF/p75 DNA integration, Eu/Cy5; inhibition, % at 3.7 µM; hit rate 0.64% among 370,000; AID 743269;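 active means inhibition above the screen-wide mean plus 3 SD, cut at about 13% in these data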;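 further: signal is the Cy5 over europium emission ratio at 671 and 618 nm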
UHRF1 DNA bind = UHRF1 methyl-oligo binding inhibition as MBD2 counter-screen; shares compounds with MBD2 inh; UHRF1 binding to methylated oligonucleotide, TR-FRET; hit rate 25% among 1,000; AID 720530; inhibition, % at 4.4 µM;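 further: UHRF1 SRA domain binding a labeled hemimethylated CpG hairpin DNA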
MBD2 confirm = MBD2-DBD methyl-DNA binding inhibition, TR-FRET confirmation | TR-FRET MBD2-DBD binding to methylated oligonucleotide | shares compounds with MBD2 inh | inhibition, % at 4.4 µM | hit rate 26% among 1,000; in the data active means inhibition above about 14%
A number is an active result; - = inactive; . = no result shown. Unless noted, no stated cut-off is given here; in the data, active means inhibition above about 21%; inactive means the rest.

SMILES	proKLK7 act	MBD2 inh	Rin1-Abl PPI inh	Neddylation inh	UHRF1 binding	LEDGF integ inh	UHRF1 DNA bind	MBD2 confirm
CC1=NN(c2ccccc2)C(=O)/C1=C/C=C/c1ccccc1	-	-	-	-	-	-	.	.
Cc1ccccc1NC(=S)NC1CCCC1	-	-	-	-	-	-	.	.
C/C(=N\NC(=O)c1nc2ccccn2c1C)c1cccc([N+](=O)[O-])c1	-	57.8	-	-	-	-	-	-
CN(C)CCNC(=O)c1ccccc1-c1ccccc1	-	-	-	-	-	-	.	.
O=C(O)c1cccc(NC(=S)NC(=O)C(c2ccccc2)c2ccccc2)c1	-	14.4	-	-	-	-	-	-
CCCCn1nc2cc(C(=O)NC[C@@H]3CCCO3)ccc2c1OCC	-	-	-	.	-	-	.	.
COc1ccc(-c2nc3c4ccccc4ccn3c2Cc2cccc(F)c2)cc1OC	-	15.5	-	-	-	-	-	-
COc1ccccc1CCC(=O)Nc1ccc2c(c1)c(=O)n(C)n2Cc1ccc(F)cc1	-	-	-	.	-	-	.	.
CC(C)NC(=O)c1ccc2sc([C@H]3C[C@H](O)[C@@H](CO)O3)nc2c1	-	-	-	-	-	-	.	.
COc1ccc(CN(CCN2CCOCC2)C(=O)c2cc(F)cc(F)c2)cc1OC	-	-	.	.	-	-	.	.
C=CC[C@@H](CC(=O)NCCO)C(=O)N[C@H](C)COC(=O)[C@@H](CC=C)Cc1ccc(F)cc1	-	53.1	-	-	-	-	-	-
CCC(Br)C(=O)Nc1ccc(OC)cc1 (configuration not stated)	-	-	-	-	-	-	.	.
Cc1cccnc1NC(=O)c1ccc2c(c1)OCO2	-	-	-	-	-	-	.	.
CC(C)C[C@@H](CNCC(=O)[C@H](Cc1c[nH]c2ccccc12)NC(=O)c1[nH]cnc1C(=O)N[C@@H](C)CN)NC(=O)c1nc[nH]c1C(=O)N[C@@H](CC(=O)O)C(=O)O	-	-	-	-	-	-	.	.
COc1ccc(C(=O)NCCCCCCNC(=O)c2ccc(OC)cc2)cc1	-	-	-	-	-	-	.	.
O=C(CCCCn1c(=O)c2ccccc2n(Cc2ccccc2)c1=O)NC1CCN(Cc2ccccc2)CC1	-	13	-	-	27	-	-	-
O=C(/C=C/c1cccs1)N1CCC2(CC1)Oc1ccc(Cl)cc1C(=O)C21CC(c2cccnc2)=NO1 (configuration not stated)	-	16.0	-	-	-	-	-	-
CC(C)C[C@H]1CN(CCCC[C@H]2CNC(=O)C(=O)N2CCc2ccc(O)cc2)C(=O)C(=O)N1Cc1ccccc1	-	13.2	.	-	24.9	-	-	-
N#Cc1ccc2nc(-c3ccc(CN4CCC(c5nc6ccccc6[nH]5)CC4)cc3)c(-c3ccccc3)nc2c1	-	-	.	.	-	-	.	.
O=C(O)c1cccc(Sc2cc(Cl)ccc2C(=O)O)c1	-	13.4	-	-	-	-	-	-
COc1ccc(N2CCN(C(=O)c3ccc4c(c3)CC(c3ccccc3)OC4=O)CC2)cc1 (configuration not stated)	-	13.6	-	-	20.9	-	-	-
Cc1snnc1C(=O)NC(=S)Nc1ccccc1	-	-	-	-	-	-	.	.
COc1ccc(S(=O)(=O)CCC(=O)N2CCN(c3ccc(C(C)=O)cc3)CC2)cc1	-	18	-	-	31	-	-	-
CCc1ccc(NC(=O)CCCN2C(=S)NC(C)(C)CC2C)cc1 (configuration not stated)	-	19.5	-	-	-	-	-	-
CC(C)c1nnc(SCC(=O)N2CCc3ccccc32)n1N	-	-	-	-	-	-	.	.
COc1ccc(C(=O)NCCN(C)C)c2nc3ccccc3cc12	-	36	-	-	-	-	-	70
CCCC(=O)Oc1ccc(N(C(=O)CCC)S(=O)(=O)c2cccc([N+](=O)[O-])c2)cc1	-	16.7	-	-	28.3	-	-	-
CC1Sc2ccc(S(=O)(=O)CCC(=O)N3CCN(c4cccc(Cl)c4)CC3)cc2NC1=O (configuration not stated)	-	-	-	-	-	-	.	.
COc1ccc(OCc2nn3c(-c4ccccn4)nnc3s2)cc1	-	22	-	-	-	-	-	-

Screening results: PubChem BioAssay, several laboratories
